# Screen size: about 340,000 compounds; about 1,400 (0.41%) were called active. Inconclusive results (about 4%) are left out. What follows is part of a selection rich in actives, with near analogues and random picks from the rest. Values without a mark were called inactive. The call rests on the fitted dose curve; cell line not stated here.
# Test: qHTS for Antagonists of gsp, the Etiologic Mutation Responsible for Fibrous Dysplasia/McCune-Albright Syndrome: qHTS; further: nearly all actives have a fitted effect of over 65% in size
# Conditions: gsp-mutant cells, cAMP HTRF, 30 min; series mostly up to 76.9 µM; activity change, negative = inhibition: at the top concentration
# Source text: McCune-Albright syndrome (MAS) is a rare disease caused by somatic mutations in Gsgsp), a widely expressed protein central in signal transduction from G-coupled protein receptors (GPCRs). The disease symptoms are diverse, owing to the fact that the patients are mosaics with varying degrees of tissue involvement. Greater than 90% of the mutations in Gs in MAS occur at the R201 position and are equally divided between R201H and R201C. The R201 residue is central in the intrinsic GTPase activity of Gs and the H and C mutations lead to loss of, or impairment of, the GTPase activity. The intrinsic GTPase activity is necessary to terminate the interaction between Gs and adenylate cyclase, and to terminate the cAMP-mediated signaling of the given GPCR pathway. Thus, these activating mutations lead to ligand-independent activation of GPCR pathways. The tissue phenotype is determined by the role of Gs in the function of a given cell, and excess Gs/cAMP signaling in that cell. For example, pituitary somatotrophs overproduce growth hormone in a growth hormone releasing hormone-independent fashion, and gigantism/acromegaly ensues. Skeletal stem cells in the bone marrow behave as if they are under constant parathyroid hormone stimulation and fail to differentiate into osteoblasts and osteocytes, and proliferate as immature osteogenic cells and lead to the marrow fibrosis of fibrous dysplasia of bone. The goal of this project is to identify molecules with inhibitory activity at gsp mutations that will not only allow for in-depth study of the underlying molecular and cellular pathophysiology, but also serve as compounds from which drugs to treat FD/MAS can be developed NIH Chemical Genomics Center [NCGC] NIH Molecular Libraries Probe Centers Network [MLPCN] MLPCN Grant: IRP-FT-DE-2011-01 Assay Submitter (PI): Michael Collins, NIDCR
# 1.#Seed 2000 cells/well in 6 ul DMEM 10% FBS, 1% Pen/Strep, 0.5 mg/ml G418 2.#Incubate 16-24 hr at 37C, 5% CO2, 95% humidity 3.#Aspirate leaving 1 ul residual volume 4.#Dispense 5 ul/well DPBS + 1 mM CaCl2, 0.5 mM MgCl2, 0.05% BSA, 0.005% Tween 20 5.#Aspirate leaving 2 ul residual volume 6.#Dispense 23 nl/well compounds in DMSO 7.#Dispense 1 ul/well 300 uM Ro-20174 in DMEM 10% FBS 8.#Incubate 30 min at 37C, 5% CO2, 95% humidity 9.#Dispense 1.5 ul/well HTRF reagent: cAMP-d2 in lysis buffer 10.#Dispense 1.5 ul/well HTRF reagent: anti-cAMP antibody-K in lysis buffer 11.#Incubate 30 min at room temperature 12.#Detect HTRF signal using EnVision plate reader
# On the % scale 0 is the no-effect control and ±100 the full control effect; potency means the concentration at half of the fitted maximal effect.
SMILES,Potency,"activity change, negative = inhibition"
CN(C)C(=O)NC(O)C(Cl)(Cl)Cl (stereo not given),,7.94%
COc1ccc(-n2c(-c3ccccc3)nc3ccccc3c2=O)cc1,,-9.38%
Cc1ccc(-n2c(-c3ccc([N+](=O)[O-])cc3)nc3ccccc3c2=O)cc1,,-12.7%
COc1cc(C(c2c(O)c3ccccc3oc2=O)c2c(C)n(C)n(-c3ccccc3)c2=O)ccc1O (stereo not given),,19.4%
COC(=O)C1=C(c2c(C)noc2C)C[C@@H]2CC[C@H]1N2C(=O)NCc1ccc2c(c1)OCO2,,4.81%
CCC(=O)CC(c1ccc([N+](=O)[O-])cc1)c1c(O)c2ccccc2oc1=O (stereo not given),31.6 µM (active),
C=CCn1c(O)c(/C=N/N2CCOCC2)c(=O)[nH]c1=S,,-6.96%
CC(=O)OC1C2(CC3N4C(=O)C5(CO)SSC4(CC31O)C(=O)N5C)OC(C)C(C)(C)C2=O (stereo not given),,4.27%
CC1=CC(=Cc2sc3ccccc3[n+]2C)C=C(C)O1,44.7 µM (active),
CC[C@H]1CN2CCc3cc(OC)c(OC)cc3[C@@H]2C[C@@H]1C[C@H]1NCCc2cc(OC)c(OC)cc21,,-7.25%

# — PubChem BioAssay AID624288 (National Center for Advancing Translational Sciences (NCATS), 2012)
